About 540 (0.62%) of roughly 87,000 compounds were called active. No rule for the calls is given here. What follows is part of a selection rich in actives, with near analogues and random picks from the rest. Entries with a potency or affinity are not part of this list.

Drawing on PubChem BioAssay AID618 (Sanford-Burnham Center for Chemical Genomics, 2007), this text covers outcome for 131 compounds.

The test can be described thus: inhibitors of MT1-MMP promoter transcription, cell-based, luciferase reporter, luminescence (AID 618).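 Also: actives suppress MT1-MMP promoter-driven transcription so potencies describe inhibitors.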 The note with it: MT1-MMP promoter luciferase reporter cells. (In a reporter assay the amount or activity of a reporter protein is the signal.)
For the compound `CSC(=O)CC(=O)NC(=O)c1ccccc1`, the outcome was inactive. The same measure for `O=C(CNS(=O)(=O)c1ccccc1)NCc1ccccn1`: “inactive”.

Take `COc1ccc(-c2cc(N)n(S(=O)(=O)c3c(F)c(F)c(F)c(F)c3F)n2)cc1OC`: the result was active. The same measure for `CC(=O)Nc1ccc(OCC(=O)c2ccc(C)cc2C)cc1`: “inactive”; for `CC(=O)N1CCc2cc(S(=O)(=O)CCC(=O)O)ccc21`: “inactive”; for `COCCn1c(C)cc(C(=O)COC(=O)c2n[nH]c3ccccc23)c1C`: “active”.

For the compound `Cc1ccccc1/C=C1\CCCc2ccccc2C1=O`, the compound was called inactive. In the case of `Cc1ccc(C2CC(c3ccco3)n3ncnc3N2)cc1` (stereo unspecified), the outcome was inactive.

With `c1ccc2oc(-c3ccc4nc[nH]c4c3)nc2c1`, the outcome was inactive. The same measure for `COCCCNS(=O)(=O)c1ccc2c(c1)CCN2C(C)=O`: “inactive”.

Regarding `CCOC(=O)c1c(C)[nH]c(C(=O)OCC(=O)N2CCc3ccccc32)c1C`, the compound was called inactive.

On to `Cc1cnc(NC(=O)COc2ccccc2)s1`, for which the result was inactive.

In the case of `CCSc1n[nH]c2nc3c(c(=O)n12)C1(CCCC1)Cc1ccccc1-3`, the result was inactive. As for `O=C(O)CCCn1c(=O)[nH]c2ccccc2c1=O`, the call was inactive.

On to `O=C(NCCCN1CCOCC1)c1ccccc1`, for which the compound was classed as inactive. The same measure for `CC1CCCN(S(=O)(=O)c2ccc(NC(=O)CN3CCN(C)CC3)cc2)C1` (stereo unspecified): “inactive”; for `O=C(NC(NC1CCS(=O)(=O)C1)C(=O)c1ccccc1)c1ccc(Cl)cc1` (stereo unspecified): “inactive”. For `Cc1nnc(C)n1/N=C/c1ccc2c(c1)OCCO2` the value was “inactive”; for `CCC1Oc2ccccc2N(CC(=O)Nc2ccc(OC)cc2OC)C1=O` (stereo unspecified), “inactive”; for `CC1=NC(=O)C(N=Nc2cccc(O)c2)N1c1ccccc1` (stereo unspecified), “inactive”. For `Cc1ccc(C(=O)Nc2nc3ccccc3s2)s1` the value was “inactive”.

With `Cc1cc(C)n(-c2nc3c(c(=O)[nH]c(=O)n3C)n2CCc2ccccc2)n1`, the compound was classed as inactive. The same measure for `COc1ccc(NS(=O)(=O)c2cc(C)ccc2NC(=O)c2cc(C)oc2C)cc1`: “active”.

On to `Cc1cccc(CS(=O)(=O)Cc2ccc(C(=O)O)o2)c1`, for which the outcome was inactive. With `CCOc1ccc(OCc2ccc(C(=O)NCc3cccnc3)o2)cc1`, the compound was classed as inactive. For `c1cnc(-c2nnc3n2CCCCC3)cn1` the value was “inactive”; for `COc1ccc2[nH]c3nc(SCc4nnc(-c5ccc(C)cc5)o4)nnc3c2c1`, “inactive”. `CCOC(=O)CC1=CC(C)(CC(=O)OCC)C(C#N)(C#N)C(N)=C1C#N` (stereo unspecified): the compound was classed as inactive. The same measure for `COc1ccc(C2=NOC(C(=O)NCc3cccs3)C2)cc1` (stereo unspecified): “inactive”. As to `CCOC(=O)c1sc(Nc2ccccc2)nc1C`, the result was inactive. The same measure for `O=C(NCCOc1ccccc1)c1ccc2c(c1)OCO2`: “active”; for `CCOC(=O)c1c(C)oc2c(F)c(F)c(F)c(F)c2c1=O`: “active”. For `COc1ccccc1C(=O)Nc1nnc(-c2ccco2)s1` the value was “inactive”; for `CCn1nc(C(=O)NC2=NCCS2)c2ccccc2c1=O`, “inactive”; for `O=C(NCC(c1cccnc1)N1CCOCC1)c1ccc2c(c1)OCO2` (stereo unspecified), “inactive”. On to `CCC(C)C(=O)N1CCc2cc(-c3csc(N)n3)ccc21` (stereo unspecified), for which the result was inactive. The same measure for `CC(C)CN1C(=O)c2ccc(NC(=O)c3cccs3)cc2C1=O`: “inactive”; for `CCSc1nc(N)c(C#N)c(-c2ccco2)c1C#N`: “inactive”; for `CC1CN/C(=C\C(=O)c2ccccc2)C(=O)N1` (stereo unspecified): “inactive”. The same measure for `CCCSc1nnc(Sc2nnnn2-c2ccccc2)s1`: “inactive”; for `CCOc1ccccc1C(=O)N1CCN(c2cccc(Cl)c2)CC1`: “active”. The same measure for `CN(C)c1ccc(-c2nc3ccccc3n2C)cc1`: “active”; for `Cc1c(C(=O)N2CCOCC2)sc2nc(-c3ccccc3)cn12`: “inactive”; for `CCOc1cc(-c2noc(N)c2C(=O)OC)cc(OCC)c1OCC`: “inactive”. Take `CC(CNS(=O)(=O)c1cc(Cl)ccc1Cl)CN(C)C` (stereo unspecified): the compound was called inactive. The same measure for `c1ccc(CCNc2nc3ccccc3s2)cc1`: “inactive”. The same measure for `Cc1ccc(C(=O)/C=C/Nc2cccc(O)c2)cc1`: “active”; for `Cc1ccc(SCc2nc(-c3ccccn3)no2)cc1`: “inactive”; for `c1ccc(Cn2c(Nn3cnnc3)nc3ccccc32)cc1`: “inactive”.

For the compound `CC(=O)NC1CC2CCCC(C1)N2C(=O)Nc1ccccc1` (stereo unspecified), the outcome was inactive.

On to `Nc1ccc2oc(-c3cccc4ccccc34)nc2c1`, for which the result was inactive.

As to `Cc1ccc(-n2nc3c(c2NC(=O)c2ccc(OC(C)C)cc2)CS(=O)C3)cc1` (stereo unspecified), the call was inactive. Regarding `O=C(CCCC(=O)N(CC(=O)NC1CCCC1)Cc1ccccc1)Nc1ccccn1`, the outcome was inactive.

In the case of `COc1ccc(-c2nc(-c3cccc(C)c3)no2)cc1OC`, the outcome was inactive. In the case of `Cc1[nH]c2ccc(C(=O)O)cc2c1C`, the call was inactive. As for `CCCOc1ccc2ccccc2c1/C=N/n1c(C)nnc1-n1nc(C)cc1C`, the compound was classed as active.

For `COCC(C)n1c(C)cc(C(=O)CSc2ccc(NC(C)=O)cc2)c1C` (stereo unspecified), the compound was called inactive. The same measure for `CC(CC(=O)O)CC(=O)Nc1ccccc1C(=O)O` (stereo unspecified): “inactive”.

Take `O=C(COc1ccc2ccccc2c1)NC1CC1`: the result was inactive.

Take `CCCCCn1c(=O)[nH]c2cc(C(=O)O)ccc2c1=O`: the outcome was inactive.

As to `CCC(O)c1cc2c(cc1NC(=O)c1cccs1)OCCO2` (stereo unspecified), the compound was classed as inactive. Regarding `CCC(C)OC(=O)c1[nH]c2c(c1C)C(=O)CC(c1ccc(N(C)C)cc1)C2` (stereo unspecified), the call was inactive. For the compound `O=c1cc(-c2ccccc2)[nH]c2ccccc12`, the compound was classed as inactive. On to `Cc1cc(NC(=O)c2ccc3c(c2)OCCO3)no1`, for which the result was active. For `Cc1cc(N/C=C/C(=O)c2ccc(Br)cc2)no1` the value was “inactive”; for `O=C1[C@@H]2C(c3ccccc3Cl)=NO[C@@H]2C(=O)N1Cc1ccccc1`, “inactive”; for `O=C(Nc1ccc(N2CCCCC2)cc1)c1ccc(F)cc1`, “inactive”.

Take `COc1ccc(C2=Nn3c(nnc3-c3ccccc3OC)SC2)cc1OC`: the outcome was active. For `FC(F)Sc1ccc(N=C2NN=C(c3ccc4c(c3)OCCO4)CS2)cc1` the value was “inactive”; for `COCCn1c(SCc2cnc(-c3ccccc3)s2)nnc1-c1ccncc1`, “inactive”. As to `CCOC(=O)COc1cccc2c(=O)n(CC(=O)NCc3ccc4c(c3)OCO4)ccc12`, the result was inactive. Turning to `COc1cccc(-c2nnn(CCC(=O)O)n2)c1`, the result was inactive. The same measure for `CC(C)CCn1c(N)c(S(=O)(=O)c2cccs2)c2nc3ccccc3nc21`: “active”; for `CCc1cn([C@H]2C[C@H](O)[C@@H](CO)O2)c(=O)[nH]c1=O`: “inactive”. The same measure for `Cc1c(C(=O)OCCOC(C)C)[nH]c2c1C(=O)CC(C)(C)C2`: “inactive”; for `COc1ccc(-c2nc3n(c2Br)CCC3)cc1`: “inactive”. Turning to `c1ccc(C2=Nc3ccccc3OC2)cc1`, the result was inactive. For the compound `Cc1nc(SCc2cccc(Oc3ccccc3)c2)n[nH]1`, the compound was classed as inactive.

Regarding `CCCCn1nnc(NC(=O)c2ccc(-c3ccccc3)cc2)n1`, the result was inactive. The same measure for `O=C(Cn1c(NCCO)nc2ccccc21)c1cccs1`: “inactive”; for `O=C(Nc1ccccc1)NC1CC2CCC(C1)N2Cc1nnnn1Cc1ccc2c(c1)OCO2` (stereo unspecified): “inactive”; for `CSc1ccccc1C(=O)Nc1nccs1`: “inactive”. As for `COc1cccc(Cn2c(NCc3ccccn3)nc3c2c(=O)n(C)c(=O)n3C)c1`, the compound was classed as inactive.

For the compound `Cc1ccc(-c2nnc(-c3ccc(Br)cc3)o2)o1`, the result was inactive. As for `CCCOc1ccc2nc(NC(=O)OC)[nH]c2c1`, the outcome was inactive. As to `O=C(NCCCc1ccccc1)c1cnc2n(c1=O)CCS2`, the call was inactive. Consider `COc1ccc(C2=NN(CN3C(=O)C(=O)c4ccccc43)C(c3ccc(C)cc3)C2)cc1` (stereo unspecified), for which the compound was classed as inactive. Take `COc1ccccc1NC(=O)NC(=O)N(C(C)C)S(C)(=O)=O`: the call was inactive. In the case of `O=C1CC(c2ccc3c(c2)OCO3)Sc2nc3ccccc3n21` (stereo unspecified), the compound was classed as active. In the case of `Cc1nc2sc(C(c3cccs3)N3CCN(c4ccccc4)CC3)c(O)n2n1` (stereo unspecified), the result was inactive. The same measure for `O=C(CC(Nc1ccc(Cl)cc1)C(=O)O)c1ccccc1` (stereo unspecified): “inactive”.

Regarding `CNC(=O)[C@@]1(Cc2ccccc2)C=C[C@@H](C)N1C(=O)OC`, the outcome was inactive. Take `Cc1ccc(NC(=O)c2noc3c2CCCCC3)cc1`: the call was inactive. The same measure for `COc1cccc2c1C(=O)c1c(O)c3c(c(O)c1C2=O)C[C@@](O)(C(=O)CO)C[C@@H]3O[C@H]1C[C@H](N)[C@H](O)[C@H](C)O1`: “inactive”; for `O=C(CNC(=O)c1ccc(Br)o1)Nc1cccc(-c2cnc3ccccc3n2)c1`: “inactive”. On to `NC(=O)c1c(NC(=O)c2ccco2)sc2c1CCC2`, for which the result was inactive.

In the case of `O=C(C1c2ccccc2Oc2ccccc21)N1CCN(c2ccc(Cl)cc2)CC1`, the compound was classed as inactive. In the case of `COc1cccc(NC(=O)CCN2C(=O)c3ccccc3S2(=O)=O)c1`, the call was inactive. For `COc1cccc(C(=O)Cn2c(=N)n(C)c3ccccc32)c1` the value was “active”; for `CCn1c(SCC(=O)c2cc(C)n(CC3CCCO3)c2C)nc2ccccc21` (stereo unspecified), “inactive”; for `COCCn1cc(C(=O)NCCCN2CCC(C)CC2)c2c3ccccc3n(C)c2c1=O`, “inactive”. The same measure for `CCOP(=O)(c1ccccc1Cl)C1(O)CCCCC1` (stereo unspecified): “inactive”; for `CCOC(=O)c1[nH]c(C)c(C(=O)Nc2ccc(Cl)cc2)c1C`: “inactive”. Turning to `O=C(NCCCN1CCCC1=O)c1cc(=O)c2ccccc2o1`, the compound was called inactive. On to `COc1ccccc1Nc1nc(NCCO)c2ccccc2n1`, for which the compound was classed as inactive. For `CCCOC(=O)c1[nH]c2c(c1C)C(=O)CC(c1cccs1)C2` (stereo unspecified) the value was “active”; for `O=C(Nc1nnc(C(F)(F)F)s1)C1COc2ccccc2O1` (stereo unspecified), “inactive”. The same measure for `CCCCN(C)C(=O)c1oc2ccc(S(=O)(=O)N3CCCCCC3)cc2c1C`: “inactive”. `O=C(Nc1ccc(F)cc1)c1ccccc1F`: the result was inactive.

Regarding `C=CS(=O)(=O)c1ccc(Oc2ccc(S(=O)(=O)C=C)cc2)cc1`, the result was active. For `Cc1ccc(S(=O)(=O)NC2=NCN(C3CCCCC3)CN2)cc1` the value was “inactive”; for `O=C(CCC(=O)c1ccc(F)cc1)Nc1cccnc1`, “inactive”; for `CCN(CC(O)Cn1c2ccccc2c2ccccc21)S(=O)(=O)c1ccc(C)cc1` (stereo unspecified), “inactive”. Turning to `C=CCN1CC(c2nc3ccccc3n2Cc2cccc3ccccc23)CC1=O` (stereo unspecified), the compound was classed as inactive.

Consider `O=C(Nc1cc(C(F)(F)F)ccc1N1CCCCC1)c1ccco1`, for which the compound was called inactive.

On to `N#CCc1nc2n(n1)Cc1ccccc1-2`, for which the call was inactive. Consider `Cc1ccccc1C(=O)N1CCC(C(=O)Nc2ccc3c(c2)OCCO3)CC1`, for which the call was inactive. The same measure for `CSCCOC(=O)c1[nH]c2c(c1C)C(=O)CC(c1ccco1)C2` (stereo unspecified): “active”; for `Cc1ccc(CNCc2cc3c(C(C)(C)C)nn(-c4ccccc4)c3[nH]c2=O)cc1`: “inactive”. Regarding `Cc1ccc2nc(NC(=O)c3ccc(Cl)s3)sc2c1`, the compound was classed as inactive. With `COc1cc(-c2nc(-c3cccc(C)c3)no2)cc(OC)c1OC`, the compound was classed as inactive.

For `CCN(Cc1ccccc1)S(=O)(=O)c1nc2nc(C)c(C)c(C)n2n1`, the call was inactive. For `Oc1ccc(F)cc1-c1cc(-c2ccc3c(c2)OCCO3)n[nH]1`, the outcome was inactive.

As for `Cc1cccc(C)c1NC(=O)Cn1c(CN2CCCCC2)nc2ccccc2c1=O`, the outcome was inactive. The same measure for `O=C(CC1CCS(=O)(=O)C1)NC1CCCCC1` (stereo unspecified): “inactive”. The same measure for `Cc1ccc(C(=O)/C=C/Nc2ccccn2)cc1`: “active”; for `CN=c1scc(C)n1/N=C/c1ccc(O)c(O)c1O`: “inactive”. The same measure for `COc1ccc(C)c(S(=O)(=O)Nc2ccc(OCC(=O)O)cc2)c1`: “inactive”.

In the case of `NC(=O)c1ccccc1N/C=C/C(=O)c1ccccc1`, the compound was classed as active. As for `COc1ccc2[nH]c3nc(SC(C)C)nnc3c2c1`, the call was active. For `COc1ccc2c(c1OC)C(=O)N(c1ccc3c(c1)CCC3)C2=O` the value was “inactive”.
